The values that follow come from PMC7862700, “An all-to-all approach to the identification of sequence-specific readers for epigenetic DNA modifications on cytosine”.

Common to all, as to assay: DAPPL (digital affinity profiling via proximity ligation, sequencing); 10 mM Tris-HCl pH 7.5, 50 mM NaCl, 1 mM DTT, 4% glycerol, room temperature, 30 min; GST-TFs on glutathione beads, 16-mer random dsDNA library, 0.1% formaldehyde crosslink after washing; high values mean tight binding
One experiment addresses T1, FEV (Homo sapiens, UniProt Q99581 1-238).
T1 sequence: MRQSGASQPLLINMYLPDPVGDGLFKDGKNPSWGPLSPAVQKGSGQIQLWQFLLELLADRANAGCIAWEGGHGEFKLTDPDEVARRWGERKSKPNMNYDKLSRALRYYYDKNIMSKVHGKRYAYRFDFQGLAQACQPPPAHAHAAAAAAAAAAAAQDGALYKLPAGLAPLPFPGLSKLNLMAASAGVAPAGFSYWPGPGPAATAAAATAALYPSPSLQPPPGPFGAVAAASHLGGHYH
Conditions: protein: recombinant; tags: N-terminal GST; dsDNA, one strand shown. The method in brief:
(§1)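 Beads coated with glutathione captured GST-fused human transcription factors that had been expressed in yeast, and the factors were then given DNA barcodes and pooled with a tag-only sample. The pools were incubated with 200 nmole of a random double-stranded 16-mer DNA library in Tris/NaCl/DTT/glycerol buffer for 30 min at room temperature, washed, crosslinked with 0.1% formaldehyde and proximity-ligated with BsaI/T4 ligase at 37 °C for 1 h. PCR amplification and Illumina NextSeq500 sequencing came last. Binding signal is each hexamer's read frequency for a factor divided by its frequency for the tag-only sample.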

In a further experiment the target is ETV5 (Homo sapiens, UniProt P41161 1-510). The settings on record: protein: recombinant; tags: N-terminal GST; dsDNA, one strand shown. The method in brief: as §1
The target of another experiment is HSF1 (Homo sapiens, UniProt Q00613 1-529). Conditions: protein: recombinant; tags: N-terminal GST; chain copies: 3; dsDNA, one strand shown. The method in brief:
as §1

In a further experiment the target is T2, SPIC (Homo sapiens, UniProt Q8N5J4 1-248).
T2 sequence: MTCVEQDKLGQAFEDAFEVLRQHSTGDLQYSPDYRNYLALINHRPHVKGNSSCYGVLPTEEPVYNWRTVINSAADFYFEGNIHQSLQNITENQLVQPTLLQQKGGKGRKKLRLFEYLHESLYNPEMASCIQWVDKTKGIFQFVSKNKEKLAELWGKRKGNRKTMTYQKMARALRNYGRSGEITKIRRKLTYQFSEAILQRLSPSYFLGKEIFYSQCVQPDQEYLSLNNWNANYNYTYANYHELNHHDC
Conditions: protein: recombinant; tags: N-terminal GST; dsDNA, one strand shown. An outline of the steps:
as §1

A further experiment deals with ELF4 (Homo sapiens, UniProt Q99607 1-663). The settings on record: protein: recombinant; tags: N-terminal GST; dsDNA, one strand shown. An outline of the steps: as §1
The target in the next experiment is T3, ELK4 (Homo sapiens, UniProt P28324-2 1-405).
T3 sequence: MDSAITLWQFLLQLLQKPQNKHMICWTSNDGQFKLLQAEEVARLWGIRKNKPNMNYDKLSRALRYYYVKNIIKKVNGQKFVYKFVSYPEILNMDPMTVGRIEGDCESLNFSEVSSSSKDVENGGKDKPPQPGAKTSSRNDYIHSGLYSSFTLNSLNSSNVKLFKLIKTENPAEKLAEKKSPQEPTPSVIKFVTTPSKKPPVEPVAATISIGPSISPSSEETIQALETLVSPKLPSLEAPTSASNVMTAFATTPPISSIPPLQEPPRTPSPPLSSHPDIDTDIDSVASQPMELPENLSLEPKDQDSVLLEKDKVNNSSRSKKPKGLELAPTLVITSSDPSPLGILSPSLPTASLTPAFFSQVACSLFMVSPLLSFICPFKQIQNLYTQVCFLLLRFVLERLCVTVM
The settings on record: protein: recombinant; tags: N-terminal GST; dsDNA, one strand shown. An outline of the steps:
as §1

The target in the next experiment is T4, ETV2 (Homo sapiens, UniProt O00321 1-342).
T4 sequence: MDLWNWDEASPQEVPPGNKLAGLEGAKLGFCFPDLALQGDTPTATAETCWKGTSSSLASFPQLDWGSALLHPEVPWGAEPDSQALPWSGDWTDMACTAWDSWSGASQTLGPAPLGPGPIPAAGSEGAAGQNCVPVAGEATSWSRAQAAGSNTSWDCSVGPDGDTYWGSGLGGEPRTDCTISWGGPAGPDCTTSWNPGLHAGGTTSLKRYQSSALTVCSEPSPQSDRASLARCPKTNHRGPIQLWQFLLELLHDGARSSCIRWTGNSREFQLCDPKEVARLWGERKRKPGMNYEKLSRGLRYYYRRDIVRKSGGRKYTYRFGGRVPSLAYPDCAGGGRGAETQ
The settings on record: protein: recombinant; tags: N-terminal GST; dsDNA, one strand shown. An outline of the steps:
as §1

For the next experiment, the target named is T5, ELF3 (Homo sapiens, UniProt P78545 1-371).
T5 sequence: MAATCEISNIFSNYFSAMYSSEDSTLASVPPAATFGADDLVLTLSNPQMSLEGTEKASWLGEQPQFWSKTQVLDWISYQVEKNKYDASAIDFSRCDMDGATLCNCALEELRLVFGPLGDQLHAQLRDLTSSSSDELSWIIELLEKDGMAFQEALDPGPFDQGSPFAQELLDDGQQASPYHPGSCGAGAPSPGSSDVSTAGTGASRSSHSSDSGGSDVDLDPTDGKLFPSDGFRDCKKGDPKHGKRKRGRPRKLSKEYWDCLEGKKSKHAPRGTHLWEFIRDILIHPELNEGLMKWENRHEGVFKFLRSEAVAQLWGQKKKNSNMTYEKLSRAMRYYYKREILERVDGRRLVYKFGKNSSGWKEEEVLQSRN
The settings on record: protein: recombinant; tags: N-terminal GST; dsDNA, one strand shown. The method in brief:
as §1

For the next experiment, the target named is CRX (Homo sapiens, UniProt O43186 1-299). The settings on record: protein: recombinant; tags: N-terminal GST; dsDNA, one strand shown. An outline of the steps: as §1
For a further experiment, the target named is ETV1 (Homo sapiens, UniProt P50549 1-477). Conditions: protein: recombinant; tags: N-terminal GST; dsDNA, one strand shown. The method in brief: as §1
The next experiment concerns the target T6, ERF (Homo sapiens, UniProt P50548 1-548).
T6 sequence: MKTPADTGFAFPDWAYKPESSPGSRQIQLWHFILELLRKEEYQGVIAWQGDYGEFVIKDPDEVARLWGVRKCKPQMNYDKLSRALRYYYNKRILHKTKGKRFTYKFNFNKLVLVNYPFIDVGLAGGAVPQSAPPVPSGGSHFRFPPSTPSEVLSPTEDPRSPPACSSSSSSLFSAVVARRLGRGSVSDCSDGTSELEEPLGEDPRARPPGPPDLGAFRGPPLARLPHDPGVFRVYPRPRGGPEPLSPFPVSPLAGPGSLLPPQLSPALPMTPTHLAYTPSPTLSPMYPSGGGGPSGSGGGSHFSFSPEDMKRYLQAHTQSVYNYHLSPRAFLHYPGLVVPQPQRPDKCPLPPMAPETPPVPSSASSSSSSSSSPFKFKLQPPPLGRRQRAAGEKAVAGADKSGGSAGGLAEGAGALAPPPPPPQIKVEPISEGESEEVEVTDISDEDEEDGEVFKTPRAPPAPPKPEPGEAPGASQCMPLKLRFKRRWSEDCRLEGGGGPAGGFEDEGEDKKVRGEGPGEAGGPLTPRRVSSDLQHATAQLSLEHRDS
The settings on record: protein: recombinant; tags: N-terminal GST; dsDNA, one strand shown. The method in brief:
as §1

The next experiment concerns the target T7, ETV3L (Homo sapiens, UniProt Q6ZN32 1-361).
T7 sequence: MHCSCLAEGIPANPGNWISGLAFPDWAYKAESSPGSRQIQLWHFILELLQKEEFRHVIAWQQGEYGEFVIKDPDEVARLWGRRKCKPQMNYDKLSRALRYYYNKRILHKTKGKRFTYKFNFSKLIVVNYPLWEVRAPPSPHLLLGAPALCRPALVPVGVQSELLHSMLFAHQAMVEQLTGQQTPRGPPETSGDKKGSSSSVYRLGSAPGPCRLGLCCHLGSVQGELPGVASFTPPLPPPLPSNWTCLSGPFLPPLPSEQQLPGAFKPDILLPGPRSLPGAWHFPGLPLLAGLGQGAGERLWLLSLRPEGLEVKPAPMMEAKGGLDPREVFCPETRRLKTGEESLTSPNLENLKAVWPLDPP
Conditions: protein: recombinant; tags: N-terminal GST; dsDNA, one strand shown. The method in brief: as §1

The next experiment addresses T8, ETS2 (Homo sapiens, UniProt P15036 1-469).
T8 sequence: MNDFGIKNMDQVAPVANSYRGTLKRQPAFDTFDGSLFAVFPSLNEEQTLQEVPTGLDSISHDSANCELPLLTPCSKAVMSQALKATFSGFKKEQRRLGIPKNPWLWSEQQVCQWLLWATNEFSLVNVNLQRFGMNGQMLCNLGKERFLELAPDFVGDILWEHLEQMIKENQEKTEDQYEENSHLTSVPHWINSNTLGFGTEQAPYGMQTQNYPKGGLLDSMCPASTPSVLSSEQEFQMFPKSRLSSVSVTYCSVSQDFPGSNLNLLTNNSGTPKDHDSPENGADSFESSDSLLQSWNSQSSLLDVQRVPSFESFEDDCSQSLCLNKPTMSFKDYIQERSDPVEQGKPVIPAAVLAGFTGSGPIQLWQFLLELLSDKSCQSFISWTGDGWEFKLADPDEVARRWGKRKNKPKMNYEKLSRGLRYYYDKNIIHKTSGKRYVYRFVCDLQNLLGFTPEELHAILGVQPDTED
The settings on record: protein: recombinant; tags: N-terminal GST; dsDNA, one strand shown. The method in brief: as §1

For the next experiment, the target named is T9, SPDEF (Homo sapiens, UniProt O95238 1-335).
T9 sequence: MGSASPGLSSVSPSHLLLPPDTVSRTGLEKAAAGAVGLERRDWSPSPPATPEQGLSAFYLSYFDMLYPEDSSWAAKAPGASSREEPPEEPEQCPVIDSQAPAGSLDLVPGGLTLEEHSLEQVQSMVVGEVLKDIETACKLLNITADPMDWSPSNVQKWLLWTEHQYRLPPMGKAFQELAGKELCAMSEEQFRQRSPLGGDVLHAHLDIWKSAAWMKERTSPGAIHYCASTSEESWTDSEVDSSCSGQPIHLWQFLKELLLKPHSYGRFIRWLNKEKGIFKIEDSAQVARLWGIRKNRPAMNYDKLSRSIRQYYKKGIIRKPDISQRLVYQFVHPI
The settings on record: protein: recombinant; tags: N-terminal GST; dsDNA, one strand shown. An outline of the steps:
as §1

The target in a further experiment is T10, ETV7 (Homo sapiens, UniProt Q9Y603 1-341).
T10 sequence: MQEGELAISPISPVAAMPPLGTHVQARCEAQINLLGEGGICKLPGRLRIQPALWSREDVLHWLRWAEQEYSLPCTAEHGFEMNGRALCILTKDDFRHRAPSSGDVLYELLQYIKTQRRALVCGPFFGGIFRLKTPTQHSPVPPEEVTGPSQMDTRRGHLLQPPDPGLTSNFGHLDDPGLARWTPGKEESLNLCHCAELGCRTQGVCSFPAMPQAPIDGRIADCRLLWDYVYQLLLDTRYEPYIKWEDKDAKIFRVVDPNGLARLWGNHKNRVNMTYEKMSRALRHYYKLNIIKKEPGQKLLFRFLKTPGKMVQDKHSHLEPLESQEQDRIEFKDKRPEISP
Conditions: protein: recombinant; tags: N-terminal GST; dsDNA, one strand shown. An outline of the steps: as §1

Another experiment has as its target T11, ELF5 (Homo sapiens, UniProt Q9UKW6-2 1-255).
T11 sequence: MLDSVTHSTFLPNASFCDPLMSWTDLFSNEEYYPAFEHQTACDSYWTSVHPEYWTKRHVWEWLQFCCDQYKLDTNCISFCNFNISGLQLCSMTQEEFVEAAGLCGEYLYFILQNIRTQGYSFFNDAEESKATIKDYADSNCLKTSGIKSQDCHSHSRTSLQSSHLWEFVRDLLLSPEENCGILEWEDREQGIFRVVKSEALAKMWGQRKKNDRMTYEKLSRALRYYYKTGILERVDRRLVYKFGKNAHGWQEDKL
The settings on record: protein: recombinant; tags: N-terminal GST; dsDNA, one strand shown. The method in brief:
as §1

The next experiment has as its target T12, ETV3 (Homo sapiens, UniProt P41162-2 1-143).
T12 sequence: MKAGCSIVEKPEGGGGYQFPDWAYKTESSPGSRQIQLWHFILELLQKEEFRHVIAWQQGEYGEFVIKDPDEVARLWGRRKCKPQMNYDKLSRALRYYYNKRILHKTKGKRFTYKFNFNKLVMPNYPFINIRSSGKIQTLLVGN
Conditions: protein: recombinant; tags: N-terminal GST; dsDNA, one strand shown. The method in brief: as §1

The next experiment deals with ETV6 (Homo sapiens, UniProt P41212 1-452). Conditions: protein: recombinant; tags: N-terminal GST; dsDNA, one strand shown. The method in brief: as §1
Chain of ETV6 (P41212 whole entry): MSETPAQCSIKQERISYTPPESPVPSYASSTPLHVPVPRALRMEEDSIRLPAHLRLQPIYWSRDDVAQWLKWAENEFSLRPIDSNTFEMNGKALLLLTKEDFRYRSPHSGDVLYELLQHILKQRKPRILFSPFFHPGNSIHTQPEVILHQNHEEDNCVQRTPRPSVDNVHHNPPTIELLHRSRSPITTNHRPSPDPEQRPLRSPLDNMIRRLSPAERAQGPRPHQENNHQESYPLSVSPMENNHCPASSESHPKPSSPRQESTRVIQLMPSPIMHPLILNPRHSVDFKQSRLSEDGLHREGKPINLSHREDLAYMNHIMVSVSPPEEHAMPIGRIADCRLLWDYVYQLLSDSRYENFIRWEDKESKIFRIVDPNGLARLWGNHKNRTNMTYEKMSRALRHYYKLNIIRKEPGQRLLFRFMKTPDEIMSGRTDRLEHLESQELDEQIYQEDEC

Chain of ETV1 (P50549 whole entry): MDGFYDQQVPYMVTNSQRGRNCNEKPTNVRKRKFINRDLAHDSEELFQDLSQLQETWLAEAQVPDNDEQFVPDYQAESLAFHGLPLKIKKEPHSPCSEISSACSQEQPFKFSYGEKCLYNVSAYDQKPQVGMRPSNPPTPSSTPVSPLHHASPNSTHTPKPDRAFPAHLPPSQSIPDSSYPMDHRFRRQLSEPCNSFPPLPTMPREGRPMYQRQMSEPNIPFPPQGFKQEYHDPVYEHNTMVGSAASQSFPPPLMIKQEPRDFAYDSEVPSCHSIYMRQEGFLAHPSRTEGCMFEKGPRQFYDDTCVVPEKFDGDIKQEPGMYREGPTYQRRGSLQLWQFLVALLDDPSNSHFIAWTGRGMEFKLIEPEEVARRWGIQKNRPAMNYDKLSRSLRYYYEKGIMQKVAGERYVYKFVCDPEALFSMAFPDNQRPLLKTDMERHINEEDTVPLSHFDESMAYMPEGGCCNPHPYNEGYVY
Chain of HSF1 (Q00613 whole entry): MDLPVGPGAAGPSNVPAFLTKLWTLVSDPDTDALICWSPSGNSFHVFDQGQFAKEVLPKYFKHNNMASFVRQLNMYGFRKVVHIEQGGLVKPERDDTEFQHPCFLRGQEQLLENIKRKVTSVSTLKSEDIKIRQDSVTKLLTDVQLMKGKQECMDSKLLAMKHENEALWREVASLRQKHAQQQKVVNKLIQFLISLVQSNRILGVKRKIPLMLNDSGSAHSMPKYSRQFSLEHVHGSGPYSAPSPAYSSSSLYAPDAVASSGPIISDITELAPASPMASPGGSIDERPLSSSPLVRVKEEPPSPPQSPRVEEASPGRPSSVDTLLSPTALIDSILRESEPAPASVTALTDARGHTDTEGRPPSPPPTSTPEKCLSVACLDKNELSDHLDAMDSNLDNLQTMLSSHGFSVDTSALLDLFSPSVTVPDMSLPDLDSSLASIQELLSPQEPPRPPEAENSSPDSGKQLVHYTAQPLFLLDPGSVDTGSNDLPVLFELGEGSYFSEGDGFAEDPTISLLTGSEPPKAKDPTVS
Chain of ELF4 (Q99607 whole entry): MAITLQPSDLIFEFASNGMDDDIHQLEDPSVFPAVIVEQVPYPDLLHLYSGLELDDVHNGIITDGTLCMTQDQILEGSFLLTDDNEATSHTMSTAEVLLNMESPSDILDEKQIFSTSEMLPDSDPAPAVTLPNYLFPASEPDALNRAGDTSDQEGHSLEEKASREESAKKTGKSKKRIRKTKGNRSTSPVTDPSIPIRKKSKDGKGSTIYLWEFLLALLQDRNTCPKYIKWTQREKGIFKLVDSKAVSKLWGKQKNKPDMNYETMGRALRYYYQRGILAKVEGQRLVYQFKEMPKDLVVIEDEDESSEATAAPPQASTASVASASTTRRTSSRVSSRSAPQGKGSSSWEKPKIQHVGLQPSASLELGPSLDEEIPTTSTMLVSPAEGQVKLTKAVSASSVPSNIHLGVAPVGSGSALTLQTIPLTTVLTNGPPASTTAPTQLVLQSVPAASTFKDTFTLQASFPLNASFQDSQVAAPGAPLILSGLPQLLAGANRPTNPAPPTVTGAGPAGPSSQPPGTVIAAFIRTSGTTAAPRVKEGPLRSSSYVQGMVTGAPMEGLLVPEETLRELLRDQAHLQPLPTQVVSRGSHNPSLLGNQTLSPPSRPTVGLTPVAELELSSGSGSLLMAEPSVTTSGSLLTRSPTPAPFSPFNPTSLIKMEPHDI
Chain of ETV5 (P41161 whole entry): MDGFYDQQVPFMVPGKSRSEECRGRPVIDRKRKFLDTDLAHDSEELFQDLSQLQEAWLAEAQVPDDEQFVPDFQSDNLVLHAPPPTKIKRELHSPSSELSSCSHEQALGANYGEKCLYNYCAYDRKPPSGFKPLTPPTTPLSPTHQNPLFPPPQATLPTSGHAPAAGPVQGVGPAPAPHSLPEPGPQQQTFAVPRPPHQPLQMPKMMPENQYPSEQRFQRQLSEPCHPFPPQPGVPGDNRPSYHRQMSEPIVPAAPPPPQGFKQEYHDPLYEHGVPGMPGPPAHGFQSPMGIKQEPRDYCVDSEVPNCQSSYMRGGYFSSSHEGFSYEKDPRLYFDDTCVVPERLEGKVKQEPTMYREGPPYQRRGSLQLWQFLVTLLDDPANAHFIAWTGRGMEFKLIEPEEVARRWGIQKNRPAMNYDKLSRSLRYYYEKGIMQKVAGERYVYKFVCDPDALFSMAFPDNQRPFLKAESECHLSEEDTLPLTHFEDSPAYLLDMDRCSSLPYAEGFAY
Chain of CRX (O43186 whole entry): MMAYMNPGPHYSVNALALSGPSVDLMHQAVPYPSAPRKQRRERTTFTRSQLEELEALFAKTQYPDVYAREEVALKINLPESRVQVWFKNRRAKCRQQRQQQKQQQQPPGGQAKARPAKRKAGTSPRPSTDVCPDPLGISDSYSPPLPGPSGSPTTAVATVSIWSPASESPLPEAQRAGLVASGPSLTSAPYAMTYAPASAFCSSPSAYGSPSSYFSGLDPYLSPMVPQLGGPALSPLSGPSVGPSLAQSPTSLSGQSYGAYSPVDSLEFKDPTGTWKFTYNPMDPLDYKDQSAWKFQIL

Take AATGGC: the binding signal with FEV is 1.52 fold enrichment (6-mer frequency, TF over GST control); with ETV5 it was 1.42 fold enrichment (6-mer frequency, TF over GST control); with HSF1 it was 1.28 fold enrichment (6-mer frequency, TF over GST control); in the experiment with SPIC, 1.61 fold enrichment (6-mer frequency, TF over GST control); in the experiment with ELF4 it was 1.29 fold enrichment (6-mer frequency, TF over GST control); in the experiment with ELK4, 1.52 fold enrichment (6-mer frequency, TF over GST control). Moreover, the binding signal with ETV2 was 1.26 fold enrichment (6-mer frequency, TF over GST control); in the experiment with ELF3, 1.55 fold enrichment (6-mer frequency, TF over GST control); with CRX, 1.26 fold enrichment (6-mer frequency, TF over GST control); in the experiment with ETV1, 1.44 fold enrichment (6-mer frequency, TF over GST control); in the experiment with ERF, 1.25 fold enrichment (6-mer frequency, TF over GST control); with ETV3L it was 1.3 fold enrichment (6-mer frequency, TF over GST control). In addition, the binding signal in the experiment with ETS2 was 1.39 fold enrichment (6-mer frequency, TF over GST control); with SPDEF, 1.29 fold enrichment (6-mer frequency, TF over GST control); with ETV7 it was 1.32 fold enrichment (6-mer frequency, TF over GST control); with ELF5, 1.44 fold enrichment (6-mer frequency, TF over GST control); with ETV3 it was 1.41 fold enrichment (6-mer frequency, TF over GST control); with ETV6, 1.51 fold enrichment (6-mer frequency, TF over GST control).
